Records with an inconclusive call do not appear. The source made the active and inactive calls. The call rests on the fitted dose curve; in most records, active means well fitted inhibition curve with a large enough effect; inconclusive means small, poorly fitted or top-dose-only effect; inactive means flat fitted curve, though single readings scatter. Where a SMILES comes first, the peptide text is derived from it. [ ]: non-standard residue; d: D form. pGlu = O=C1CC[C@@H](C(=O)O)N1; Thz = O=C(O)[C@@H]1CSCN1

What all share (experiment): qHTS profiling for inhibitors of Plasmodium falciparum proliferation (AID 504749); further: nearly all actives have a fitted effect of over 60% in size
Holding throughout (details): P. falciparum in erythrocytes, SYBR Green DNA, 72 h; series mostly up to 28.7 µM
In general terms: Quantitative high-throughput screening tests each substance at several concentrations.

The subject of one assay is FAB9. The method, boiled down: (§1)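 Each compound contacts P. falciparum-infected red blood cells for 72 h at 37 C; lysis buffer (Tris, EDTA, saponin, Triton X, SYBR Green I) is added and fluorescence measured next morning; values normalized to controls.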
For the next assay, the system named is GB4. The method, boiled down: as §1
In a further assay the test system is HB3. The method, boiled down:
as §1

The test system of the next assay is ICS. The method, boiled down: as §1
In another assay the test system is JCK. The method in brief: as §1
The test system of a further assay is N140. The method in brief:
as §1

The test system of a further assay is P93_24. The method in brief: as §1
A further assay deals with P94_40. The method, boiled down:
as §1

A further assay has as its system PAD. The method, boiled down: as §1
The test system of a further assay is PC15. The method in brief:
as §1
Potency means the concentration at half of the fitted maximal effect.

On to `CCCOC(=O)c1ccc(O)cc1`, for which the Potency entry in the assay on FAB9, with GB4, in the assay with HB3, in the assay on ICS, in the assay on JCK and in the assay on N140 was “inactive” in each case. In addition, the Potency result in the assay on P93_24, in the assay on P94_40, in the assay with PAD and in the assay with PC15 was “inactive” in each case.
Regarding `COc1cc(CNC(=O)CCCC/C=C/C(C)C)ccc1O`, the Potency entry in the assay on FAB9, with GB4, in the assay with HB3, in the assay on ICS, in the assay with JCK and in the assay with N140 was “inactive” throughout. Also, the Potency entry in the assay with P93_24, with P94_40, with PAD and in the assay on PC15 was “inactive” throughout.
On to `CC1(C)[C@@H](O)CC[C@]2(C)[C@H]3C(=O)C=C4[C@@H]5C[C@@](C)(C(=O)O)CC[C@]5(C)CC[C@@]4(C)[C@]3(C)CC[C@@H]12`, for which the Potency entry with FAB9, with GB4, in the assay with HB3, in the assay on ICS, in the assay on JCK and in the assay with N140 was “inactive” each time. The Potency result with P93_24, in the assay on P94_40, in the assay with PAD and with PC15 was “inactive” throughout.
As to `O=C(O)/C=C/C(O)c1ccc(Cl)cc1` (stereo unspecified), the Potency result in the assay on FAB9, in the assay on GB4, in the assay on HB3, in the assay on ICS, in the assay on JCK and with N140 was “inactive” throughout. Besides, the Potency entry with P93_24, in the assay on P94_40, in the assay on PAD and in the assay with PC15 was “inactive” each time.
As for `[O-][n+]1ccccc1SSc1cccc[n+]1[O-]`, the Potency with FAB9 is 1580 nM (active); in the assay on GB4 it was 757 nM (active); in the assay with HB3, 891 nM (active); in the assay on ICS it was 794 nM (active); in the assay on JCK, 4470 nM (active); with N140, 708 nM (active). In addition, the Potency is 1000 nM (active) with P93_24, 794 nM (active) in the assay with P94_40, 891 nM (active) with PAD and 2240 nM (active) in the assay with PC15.
Regarding `Nc1ccc(C(=O)O)c(O)c1`, the Potency result with FAB9, in the assay on GB4, in the assay on HB3, with ICS, in the assay on JCK and in the assay on N140 was “inactive” throughout. For the same compound, the Potency entry in the assay on P93_24, with P94_40, with PAD and in the assay on PC15 was “inactive” each time.
For `O=C(O)COc1ccc(C(=O)c2cccs2)c(Cl)c1Cl`, the Potency result with FAB9, with GB4, with HB3, in the assay with ICS, in the assay on JCK and in the assay on N140 was “inactive” throughout. The Potency entry in the assay on P93_24, in the assay on P94_40, in the assay on PAD and in the assay with PC15 was “inactive” each time.
On to `CN1CCN(c2cc3c(nn2)Oc2ccccc2N3C)CC1`, for which the Potency result in the assay with FAB9, in the assay on GB4, with HB3, in the assay with ICS, in the assay on JCK and in the assay with N140 was “inactive” in each case. Moreover, the Potency result in the assay with P93_24, in the assay on P94_40, with PAD and in the assay on PC15 was “inactive” each time.
For the compound `C=CCN1C(=O)C(CC(C)C)NC1=S` (stereo unspecified), the Potency result with FAB9, with GB4, with HB3, with ICS, with JCK and with N140 was “inactive” throughout. In addition, the Potency result in the assay with P93_24, with P94_40, in the assay on PAD and in the assay with PC15 was “inactive” in each case.
For `O=c1[nH]c2ccccc2n1CCCN1CCN(C(c2ccccc2)c2ccccc2)CC1`, the Potency result in the assay with FAB9, with HB3 and in the assay with JCK was “inactive” each time. For the same compound, the Potency is 13500 nM (active) in the assay with GB4, 7940 nM (active) with ICS and 11200 nM (active) in the assay on N140.
In the case of `O=C(O)c1ccccc1Nc1cccc(C(F)(F)F)c1`, the Potency result in the assay with FAB9, with GB4, with HB3, in the assay on ICS, in the assay with JCK and with N140 was “inactive” throughout. Also, the Potency entry with P93_24, in the assay with P94_40, in the assay with PAD and in the assay on PC15 was “inactive” in each case.
On to `CCCCC[C@H](O)/C=C/[C@@H]1[C@@H](C/C=C\CCCC(=O)O)[C@@H](O)C[C@H]1O`, for which the Potency result in the assay on FAB9, with GB4, with HB3, with ICS, in the assay with JCK and in the assay with N140 was “inactive” throughout. In addition, the Potency entry in the assay with P93_24, in the assay with P94_40, with PAD and in the assay with PC15 was “inactive” each time.
For the compound `O=C(O)[C@H](O)[C@@H](O)[C@H](O)[C@H](O)CO`, the Potency result with FAB9, with GB4, in the assay on HB3, with ICS, in the assay with JCK and in the assay on N140 was “inactive” in each case. In addition, the Potency result in the assay on P93_24, in the assay on P94_40, in the assay with PAD and in the assay on PC15 was “inactive” each time.
Regarding `CCCCCCOc1ccccc1C(N)=O`, the Potency entry with FAB9, with GB4, with HB3, with ICS, in the assay on JCK and in the assay on N140 was “inactive” in each case. Also, the Potency result in the assay on P93_24, in the assay on P94_40, with PAD and with PC15 was “inactive” each time.
For the compound `Cc1ccc(O)c(-n2nc3ccccc3n2)c1`, the Potency result in the assay on FAB9, with GB4, in the assay with HB3, in the assay with ICS, in the assay on JCK and with N140 was “inactive” throughout. In addition, the Potency result in the assay with P93_24, with P94_40, in the assay on PAD and with PC15 was “inactive” throughout.
With `c1ccc2sc(SSc3nc4ccccc4s3)nc2c1`, the Potency entry in the assay on FAB9, in the assay with GB4, in the assay with HB3, with ICS, with JCK and with N140 was “inactive” in each case. Also, the Potency result with P93_24, with P94_40, in the assay on PAD and in the assay on PC15 was “inactive” each time.
For the compound `CC1OC1P(=O)(O)O` (stereo unspecified), the Potency result in the assay on FAB9, in the assay on GB4, with HB3, in the assay on ICS, with JCK and in the assay on N140 was “inactive” throughout. In addition, the Potency entry in the assay on P93_24, in the assay on P94_40, in the assay with PAD and with PC15 was “inactive” throughout.
For the compound `CCC1C(=O)OCC1Cc1cncn1C` (stereo unspecified), the Potency result in the assay on FAB9, with GB4, in the assay with HB3, in the assay with ICS, with JCK and in the assay with N140 was “inactive” throughout. Also, the Potency entry with P93_24, in the assay with P94_40, with PAD and with PC15 was “inactive” in each case.
For `O=C(/C=C/c1ccccc1)NCCO`, the Potency result in the assay with FAB9, with GB4, with HB3, with ICS, in the assay with JCK and in the assay on N140 was “inactive” each time. Further, the Potency entry in the assay with P93_24, with P94_40, in the assay on PAD and with PC15 was “inactive” throughout.
Regarding `CCCCCC[C@@H](O)C/C=C\CCCCCCCC(=O)O`, the Potency entry with FAB9, in the assay on GB4, in the assay on HB3, in the assay on ICS, with JCK and with N140 was “inactive” in each case. In addition, the Potency result with P93_24, in the assay on P94_40, with PAD and in the assay with PC15 was “inactive” each time.
Take `CCOC(=O)c1ccccc1O`: the Potency entry with FAB9, with GB4, with HB3, in the assay on ICS, in the assay on JCK and in the assay with N140 was “inactive” in each case. The Potency entry in the assay on P93_24, with P94_40, with PAD and with PC15 was “inactive” each time.
For `CC1(C)C[C@@H]1C(=O)N/C(=C\CCCCSC[C@H](N)C(=O)O)C(=O)O`, the Potency result with FAB9, in the assay on GB4, in the assay with HB3, in the assay with ICS, with JCK and with N140 was “inactive” in each case. Further, the Potency entry with P93_24, with P94_40, in the assay with PAD and in the assay with PC15 was “inactive” in each case.
With `C=CC(N)CCC(=O)O` (stereo unspecified), the Potency entry in the assay on FAB9, in the assay on GB4, in the assay on HB3, in the assay on ICS, with JCK and in the assay on N140 was “inactive” in each case. Moreover, the Potency entry in the assay with P93_24, with P94_40, with PAD and in the assay on PC15 was “inactive” in each case.
Turning to `C=CCCCCCCCCC(=O)O`, the Potency result with FAB9, in the assay with GB4, in the assay on HB3, in the assay on ICS, in the assay with JCK and with N140 was “inactive” each time. The Potency result in the assay on P93_24, in the assay on P94_40, in the assay with PAD and in the assay with PC15 was “inactive” in each case.
For `CC(C(=O)O)c1ccc2c(c1)[nH]c1ccc(Cl)cc12` (stereo unspecified), the Potency entry in the assay on FAB9, in the assay with GB4, in the assay with HB3, in the assay on ICS, with JCK and in the assay on N140 was “inactive” in each case. Besides, the Potency entry with P93_24, with P94_40, in the assay on PAD and with PC15 was “inactive” in each case.
Turning to `O=C(O)[C@H](CC(=O)N1C[C@H]2CCCC[C@H]2C1)Cc1ccccc1`, the Potency result in the assay on FAB9, in the assay with GB4, in the assay with HB3, with ICS, in the assay on JCK and with N140 was “inactive” throughout. Moreover, the Potency entry in the assay on P93_24, with P94_40, in the assay on PAD and in the assay on PC15 was “inactive” throughout.
Take `O=C(O)Cc1ccc(-c2ccccc2)cc1`: the Potency result in the assay on FAB9, in the assay on GB4, in the assay on HB3, in the assay on ICS, with JCK and in the assay on N140 was “inactive” throughout. Also, the Potency entry with P93_24, with P94_40, in the assay on PAD and with PC15 was “inactive” throughout.
Consider `O=C1CC[C@@H](C(=O)N2CSC[C@H]2C(=O)O)N1` ([pGlu]-[Thz]-OH), for which the Potency result with FAB9, in the assay on GB4, with HB3, in the assay with ICS, in the assay with JCK and in the assay with N140 was “inactive” throughout. The Potency result in the assay on P93_24, in the assay on P94_40, in the assay with PAD and with PC15 was “inactive” in each case.
For `Cc1ccc(C(=O)c2ccc(CC(=O)O)n2C)cc1`, the Potency result in the assay on FAB9, in the assay on GB4, with HB3, in the assay with ICS, in the assay on JCK and with N140 was “inactive” throughout. The Potency result in the assay on P93_24, with P94_40, in the assay on PAD and in the assay on PC15 was “inactive” throughout.
As for `Cc1c(Nc2ncccc2C(=O)O)cccc1C(F)(F)F`, the Potency result in the assay with FAB9, in the assay with GB4, in the assay with HB3, in the assay on ICS, in the assay with JCK and in the assay on N140 was “inactive” in each case. Moreover, the Potency result in the assay on P93_24, in the assay with P94_40, in the assay with PAD and with PC15 was “inactive” each time.

These data come from PubChem BioAssay (NCATS).
